Measurements published in PubChem BioAssay (NCI).
Compounds without any hit were thinned out: in the full panel of roughly 79,000, 15% have a hit. Unmarked numbers belong to inactive results. Calls of active or inactive are those of the source. Rule as the data show it: active = growth inhibition above about 70%; inactive = the rest.

Legend:
[1] = NCI Yeast Anticancer Drug Screen. Data for the rad50 strain (AID 155);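 also: 0% = growth of vehicle-only cultures of the same strain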; conditions: S. cerevisiae rad50 strain growth inhibition, active compounds read high
Summary of the method: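 A DNA repair-deficient yeast mutant serves as the test organism; compound-induced growth inhibition is calculated against vehicle-treated cells.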

[2] = NCI Yeast Anticancer Drug Screen. Data for the mec2-1 strain (AID 157); conditions: S. cerevisiae mec2-1 strain, active compounds read high
Summary of the method: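 Test agents were screened against the mec2-1 yeast strain, with defined DNA repair or cell cycle alteration. Growth was scored as inhibition against vehicle-only controls.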

[3] = NCI Yeast Anticancer Drug Screen. Data for the sgs1 mgt1 strain (AID 161);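 also: 0% = growth of cultures given vehicle only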; conditions: S. cerevisiae sgs1 mgt1 strain, active compounds read high
Summary of the method: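 Inhibition of yeast growth, normalised to vehicle-treated controls, is reported for a strain bearing genetic alterations in DNA damage repair.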

[4] = NCI Yeast Anticancer Drug Screen. Data for the cln2 rad14 strain (AID 165);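 also: 0% = growth equal to vehicle treated cultures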; conditions: S. cerevisiae cln2 rad14 strain, active compounds read high
Summary of the method: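 Growth of compound-exposed yeast (cln2 rad14 genotype) measured and expressed as inhibition relative to vehicle.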

[5] = NCI Yeast Anticancer Drug Screen. Data for the bub3 strain (AID 167); conditions: S. cerevisiae bub3 mutant strain, active compounds read high
Summary of the method: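 Inhibition values come from growth of compound-treated mutant yeast normalised to vehicle-treated controls.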

[6] = NCI Yeast Anticancer Drug Screen. Data for the mlh1 rad18 strain (AID 175); conditions: S. cerevisiae mlh1 rad18 strain growth inhibition, active compounds read high
Summary of the method: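 In this whole-cell yeast screen, a strain with altered DNA damage repair is challenged with compound, and its growth is measured against matched vehicle-treated controls.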

[7] = at 5.0 µM (retest, dose inferred, filed as 0.5)
[8] = at 50.0 µM (retest, dose inferred, filed as 5.0)

Row | SMILES | growth inhibition [1, 7] | growth inhibition [1, 8] | growth inhibition ([1]; at 50.0 µM) | growth inhibition [2, 7] | growth inhibition [2, 8] | growth inhibition ([2]; at 50.0 µM) | growth inhibition [3, 7] | growth inhibition [3, 8] | growth inhibition ([3]; at 50.0 µM) | growth inhibition [4, 7] | growth inhibition [4, 8] | growth inhibition ([4]; at 50.0 µM) | growth inhibition [5, 7] | growth inhibition [5, 8] | growth inhibition ([5]; at 50.0 µM) | growth inhibition [6, 7] | growth inhibition [6, 8] | growth inhibition ([6]; at 50.0 µM)
1 | O=C(CSc1nccc(=O)[nH]1)c1ccccc1 | 2% | 24% | 89.4% (active) | 1% | 38% | 81.7% (active) | 5% | 7% | 60.1% | -5% | 4% | 32.4% | -2% | 40% | 86% (active) | 4% | 52% | 40.8%
2 | Cc1c(C)c(NC(=O)/C=C/C(=O)O)c(C)c(C)c1NC(=O)/C=C\C(=O)O | -14% | 14% | 61.7% | -6% | 37% | 88.8% (active) | -13% | 11% | 89.9% (active) | 7% | 11% | 42.2% | -4% | 35% | 86.3% (active) | -31% | 58% | 59.6%
3 | N#CC(Cc1ccc(CC(C#N)(c2ccccc2)c2ccccn2)cc1)(c1ccccc1)c1ccccn1 (configuration not stated) | -1% | 3% | 20.9% | -2% | 3% | 34.5% | -4% | -1% | 10.9% | -6% | 1% | 2.75% | -2% | -8% | 35.4% | -2% | 2% | 14.8%
4 | c1cnc2c(Oc3nc(Oc4cccc5cccnc45)nc(Oc4cccc5cccnc45)n3)cccc2c1 | 1% | 91% (active) | 94% (active) | 30% | 90% (active) | 89.9% (active) | 18% | 76% (active) | 94.1% (active) | 5% | 54% | 84.2% (active) | -2% | 92% (active) | 94% (active) | 30% | 94% (active) | 91.2% (active)
5 | COC(=O)C(=O)/C=C(/O)c1ccc(OC)cc1 | -16% | -1% | -2.15% | -28% | -9% | -28.3% | -7% | 5% | 43% | -12% | 18% | 4.15% | -4% | 24% | 9.85% | -34% | 38% | -26.5%
6 | NC(Cc1ccnnc1)C(=O)O (configuration not stated) | -10% | -5% | -8.6% | 10% | -7% | -36.4% | -7% | -10% | -36.2% | -7% | -11% | 29.1% | -13% | -9% | -22.9% | -16% | -17% | -14.9%
7 | COC(=O)C(=O)C(C(=O)c1ccc(F)cc1)c1nc2n(c1O)C(=N)N=N2 (configuration not stated) | 1% | 52% | 39.6% | -17% | 46% | 77.6% (active) | 19% | 76% (active) | 23.9% | 14% | 57% | 59.9% | 14% | 67% | 35.2% | 24% | 79% (active) | 34.8%
8 | O=c1[nH]c(CN2CCCCC2)nn1-c1ccccc1 | -1% | 3% | 8.25% | 0% | 3% | 10.1% | -1% | 1% | 9.75% | 4% | -1% | 69.4% | 0% | -4% | 14.6% | -2% | 1% | 2.45%
9 | O=C(Nc1ccccc1)OCCCCl | -7% | -4% | 9.1% | -7% | 1% | -13.3% | -16% | 25% | 30.6% | 25% | -7% | 64.3% | -19% | -19% | 7.3% | -23% | -8% | 12.4%
